Inconclusive results are not listed. Calls of active or inactive are those of the source. Calls follow the shape of the dose curve; as a rule, active = well fitted curve in the direction sought with a large enough effect in the repeat runs; inconclusive = weak or mixed curves; inactive = no such curve, though single readings can be large; an effect the other way counts as inactive or inconclusive.
Experiments:
[1] = A CellTox Green Cytotoxicity Assay to monitor cytotoxicity in HepG2 cells - 32 hour (AID 1224883); also: nearly all actives have a fitted effect of over 50% in size; also: potency is read from the fitted curve at half-maximal effect
Procedure, shortened: (§1)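 Continuous culture of HepG2 cells with a membrane-impermeant DNA dye; rising fluorescence marks dead cells. Compound exposure lasted up to 40 h at 37 C, with reads every 8 h from 0 h.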

[2] = qHTS RealTime-Glo MT Cell Viability Assay in HepG2 cells - 16 hour (AID 1224885); also: nearly all actives have a fitted effect of over 50% in size; also: potency is read from the fitted curve at half-maximal effect
Procedure, shortened: (§2)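 Luminescence read-out: viable HepG2 cells reduce a prosubstrate to a NanoLuc substrate, giving a signal proportional to live cell number. Reads taken at 0, 8, 16, 24, 32 and 40 h of compound exposure at 37 C.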

[3] = qHTS RealTime-Glo MT Cell Viability Assay in HEK293 cells - 24 hour (AID 1224886); also: nearly all actives have a fitted effect of over 50% in size; also: potency is read from the fitted curve at half-maximal effect; as to activity change, negative = cytotoxicity: top concentration of the series differs between compounds
Procedure, shortened: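 Nonlytic real-time viability readout: viable cells convert prosubstrate to NanoLuc substrate, giving luminescence proportional to live cell number. HEK293, 600 cells/well, compound added after 5 h, continuous culture at 37 C.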

[4] = qHTS RealTime-Glo MT Cell Viability Assay in HEK293 cells - 8 hour (AID 1224887); also: nearly all actives have a fitted effect of over 50% in size; also: potency is read from the fitted curve at half-maximal effect; as to activity change, negative = cytotoxicity: top concentration of the series differs between compounds
Procedure, shortened: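 qHTS format; HEK293 cells with NanoLuc/prosubstrate reagent, 37 C/5% CO2 for 5 h pre-dosing; compounds 23 nL in DMSO; luminescence at each time point reflects viable cells.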

[5] = qHTS RealTime-Glo MT Cell Viability Assay in HepG2 cells - 0 hour (AID 1224889); also: nearly all actives have a fitted effect of over 50% in size
Procedure, shortened: as §2

[6] = A CellTox Green Cytotoxicity Assay to monitor cytotoxicity in HepG2 cells - 8 hour (AID 1224890); also: nearly all actives have a fitted effect of over 45% in size; also: potency is read from the fitted curve at half-maximal effect
Procedure, shortened: as §1

[7] = qHTS assay to identify small molecule antagonists of the estrogen receptor alpha (ER-alpha) signaling pathway using the BG1 cell line in the presence of 0.1 nM 17-beta-estradiol - cell viability counter screen (AID 1259241); also: nearly all actives have a fitted effect of over 40% in size; also: potency is read from the fitted curve at half-maximal effect
Procedure, shortened: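 Cells were plated and left 24 hr, compounds in DMSO were pinned in, 17beta-estradiol was added to 0.1 nM final, and after 22 hr CellTiter-Fluor reagent was added for 30 min before fluorescence was read.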

[8] = qHTS assay to identify small molecule antagonists of the androgen receptor (AR) signaling pathway using the MDA cell line in the presence of 0.5 nM R1881 - cell viability counter screen (AID 1259242); also: nearly all actives have a fitted effect of over 45% in size; also: potency is read from the fitted curve at half-maximal effect
Procedure, shortened: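 Fluorescence from CellTiter-Fluor, which reports protease activity of live cells, was read 30 min after reagent addition to MDA-kb2 cells that had been incubated 16 hr with compound and 0.5 nM R1881.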

[9] = A CellTox Green Cytotoxicity Assay to monitor cytotoxicity in HEK293 cells - 8 hour (AID 1224884); also: nearly all actives have a fitted effect of over 35% in size
Procedure, shortened: (§3)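 Each value comes from one timepoint of a single continuous run in which HEK293 cells with CellTox Green were exposed to compound for up to 40 h at 37 C, dye fluorescence rising with cell death.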

[10] = A CellTox Green Cytotoxicity Assay to monitor cytotoxicity in HEK293 cells - 16 hour (AID 1224888); also: nearly all actives have a fitted effect of over 35% in size; also: potency is read from the fitted curve at half-maximal effect
Procedure, shortened: as §3
% is scaled to controls: 0 for no effect and ±100 for the full control effect.

COc1cccc(OC)c1O
inactive: Potency [1] | Potency [2] | Potency [3] | Potency [4] | Potency [5] | Potency [6] | Potency [7] | Potency [8]

O=C(Nc1ccc(Cl)cc1)Nc1ccc(Cl)c(C(F)(F)F)c1
inactive: Potency [9] | Potency [10] | Potency [5] | Potency [6] | Potency [7]
active: Potency [1] 19 µM | Potency [3] 5.35 µM | Potency [8] 11.9 µM

CC=O
inactive: Potency [4] | Potency [5] | Potency [7]
active: Potency [1] 36.3 µM | Potency [2] 51.3 µM | Potency [3] 0.575 µM | Potency [10] 57.5 µM | Potency [6] 57.5 µM | Potency [8] 32 µM

S=C(SSSSSSC(=S)N1CCCCC1)N1CCCCC1
inactive: cytotoxicity increase [1] 16.8% [at 15.8 µM] | cytotoxicity increase [9] -0.556% [at 15.8 µM] | activity change [10] 19.1% [at 15.8 µM, active compounds read high] | activity change, negative = cytotoxicity [5] -21.4% [at 15.8 µM] | cytotoxicity increase [6] -7.66% [at 15.8 µM] | viability change, negative = cytotoxic [8] -10.8% [at 19 µM]

CCN(CC)CCOc1ccc(C(O)(Cc2ccc(Cl)cc2)c2ccc(C)cc2)cc1 (stereo not given)
active: Potency [1] 15.1 µM | Potency [3] 19 µM | Potency [4] 21.3 µM
inactive: Potency [9] | Potency [7]

Cc1ccc(O)cn1
inactive: Potency [1] | Potency [9] | Potency [3] | Potency [10] | Potency [5] | Potency [6] | Potency [7] | Potency [8]

C=CC(=O)OCCOCC(CC)(COCCOC(=O)C=C)COCCOC(=O)C=C
inactive: Potency [9] | Potency [10] | Potency [5]
active: Potency [1] 25.6 µM | Potency [3] 16.1 µM | Potency [7] 14.3 µM

Oc1ccc(-c2ccc(O)cc2)cc1
inactive: Potency [1] | Potency [9] | Potency [4] | Potency [10] | Potency [5] | Potency [6] | Potency [7] | Potency [8]

CCC(C)(C)c1cc(O)c(C(C)(C)CC)cc1O
inactive: Potency [9] | Potency [5] | Potency [6] | Potency [7]
active: Potency [1] 49 µM | Potency [3] 21.9 µM | Potency [4] 21.9 µM

O=C(O)CC(=O)O
inactive: Potency [1] | Potency [2] | Potency [3] | Potency [4] | Potency [10] | Potency [6] | Potency [7] | Potency [8]

CCCCCCCCCCOCC(O)CN (stereo not given)
active: Potency [1] 13.4 µM | Potency [2] 16.9 µM | Potency [3] 23.9 µM | Potency [4] 23.9 µM | Potency [10] 26.8 µM | Potency [6] 26.8 µM
inactive: Potency [7]

C[Si](C)(C)Cl
inactive: Potency [1] | Potency [9] | Potency [3] | Potency [4] | Potency [5] | Potency [7] | Potency [8]

O=C1OC(=O)c2cccc3cccc1c23
inactive: Potency [1] | Potency [9] | Potency [3] | Potency [4] | Potency [5] | Potency [6] | Potency [7] | Potency [8]

From PubChem BioAssay (Tox21)
